Several values for one entry are separate records, joined by “and”; a condition that tells them apart may be missing. Equal entries are not always repeated. Inconclusive results are not listed. Unmarked numbers belong to inactive results. Activity calls are given as the source filed them. Calls come from the whole dose curve; as a rule, active = well fitted curve in the direction sought with a large enough effect; inconclusive = small, poorly fitted or top-dose-only effect, or another doubt; inactive = no such curve, though single readings can be large or run the other way. Where a SMILES comes first, the peptide text is derived from it. Bridges are numbered along the chain shown (N, C = ends). [ ]: non-standard residue; d: D form. The star is where a group is joined. X2 = CC[C@H](C)CCCCC(=O)*; Dab = NCC[C@H](N)C(=O)O
% is set by controls: 0 for no effect and ±100 for the full control effect; potency is the fitted concentration of half-maximal effect.

The test is described as follows: qHTS Assay for Identifying Gametocytocidal Compounds (AID 743244).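 For max response: actives lower the fluorescent signal which means gametocytes are killed.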 Particulars: P. falciparum 3D7 stage III-V gametocytes, alamarBlue, 72 h; max response: hits give low values. A digest of the protocol: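 P. falciparum 3D7 stage III–V gametocytes (20,000 cells/well) were exposed to compounds for 72 h at 37 °C, 5% CO2. AlamarBlue was then added for 24 h; decreased resorufin fluorescence (Ex 525/Em 598 nm) indicated loss of viability.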
For orientation: Quantitative high-throughput screening tests each substance at several concentrations.
As for `Cc1[nH]cnc1C[C@H]1CCc2c(C)c3ccccc3n2C1=O`, the max response is 6.9%.
Turning to `CC#CCC(C)[C@H](O)/C=C/[C@@H]1[C@H]2c3cccc(CCCC(=O)O)c3O[C@H]2C[C@H]1O` (some centres not stated), the max response is 6.65%.
For the molecule `CC(=O)N[C@@H](C=O)[C@H](O)[C@H](O)[C@@H](O)CO`, the max response is -5.02% and 7.73%.
Consider `Nc1ncnc(Nc2ccc(Cl)cc2)n1`, for which the max response is -12%.
For the molecule `CN(C)Cc1ccccc1`, the max response was 9.16%.
Take `COC(C)=O`: the max response is 1.99%.
`CC(=O)S[C@@H]1CC2=CC(=O)CC[C@]2(C)[C@H]2CC[C@@]3(C)[C@@H](CC[C@@]34CCC(=O)O4)[C@H]12`: the max response was 15.7%.
Turning to `OC(CN1CCCCC1)c1cc(-c2ccccc2)on1` (configuration not stated), the max response is -4.26%.
`CCCCCCCCCCCCCCCC(=O)OCCC1CCN(CCCN2c3ccccc3Sc3ccc(S(=O)(=O)N(C)C)cc32)CC1`: the max response is -11.1%.
In the case of `CCC(=O)OCC(=O)[C@@]1(OC(=O)CC)[C@H](C)C[C@H]2[C@@H]3CCC4=CC(=O)C=C[C@]4(C)[C@@]3(F)[C@@H](O)C[C@@]21C`, the max response was -4.58%.
Take `COc1ccc(C2NC(=S)N3C(c4ccc(OC)c(OC)c4)NC(=S)N23)cc1OC` (configuration not stated): the Potency was 2.3 nM (active).
For the molecule `C=Cc1ccccc1`, the max response was 5.81%.
Same read-out and setting: in the case of `CCCCCCCC/C=C\CCCCCCCC(=O)OC[C@@H](O)[C@H]1OC[C@H](O)[C@H]1O` it was -9.22%; in that of `O=[N+]([O-])c1ccc(Oc2ccc(N=C=S)cc2)cc1`, 16.5%.
As to `c1ccc2c(CCC3CCNCC3)c[nH]c2c1`, the max response was -9.29%.
Still for that read-out and setting: the value for `CO/N=C(\C(=O)N[C@@H]1C(=O)N2C(C(=O)OCOC(=O)C(C)(C)C)=C(/C=C\c3scnc3C)CS[C@H]12)c1csc(N)n1` was -6.43%; that for `O=C(Cn1cnnn1)N[C@@H]1C(=O)N2C(C(=O)O)=C(CSc3nncs3)CS[C@H]12` was 1.4% and 3.1%.
Still for that read-out and setting: in the case of `CNC[C@@H]1CC[C@@H](N)[C@@H](O[C@H]2[C@H](O)[C@@H](O[C@H]3OC[C@](C)(O)[C@H](NC)[C@H]3O)[C@H](N)C[C@@H]2N)O1` it was -11.2%; in that of `CCCCCCCCCC(=O)O`, 10.1%; in that of `O=C(O)c1cccc(/C=C2/C[C@@H]3[C@@H](/C=C/[C@@H](O)C4CCCCC4)[C@H](O)C[C@@H]3O2)c1`, -5.6%.
Turning to `O=C[C@H](O)[C@@H](O)[C@H](O[C@H]1O[C@H](CO)[C@@H](O[C@H]2O[C@H](CO)[C@@H](O)[C@H](O)[C@H]2O)[C@H](O)[C@H]1O)[C@H](O)CO`, the max response is 10.4%.
The same measure, in the same setting: in the case of `C/C(=C(\CCOC(=O)c1ccccc1)SS/C(CCOC(=O)c1ccccc1)=C(/C)N(C=O)Cc1cnc(C)nc1N)N(C=O)Cc1cnc(C)nc1N` it was 9.71%; in that of `CO[C@H]1C[C@H](O[C@H]2[C@H](C)O[C@@H](O[C@@H]3/C(C)=C/C[C@@H]4C[C@@H](C[C@]5(C=C[C@H](C)[C@@H](C6CCCCC6)O5)O4)OC(=O)[C@@H]4C=C(C)[C@@H](O)[C@H]5OC/C(=C\C=C\[C@@H]3C)[C@]54O)C[C@@H]2OC)O[C@@H](C)[C@@H]1O`, -11.6%; in that of `O=C(O)CC(O)(CC(=O)O)C(=O)O`, -12%.
As for `CC[C@H](C)CCCCC(=O)N[C@@H](CCN)C(=O)N[C@H](C(=O)N[C@@H](CCN)C(=O)N[C@H]1CCNC(=O)[C@H]([C@@H](C)O)NC(=O)[C@H](CCN)NC(=O)[C@H](CCN)NC(=O)[C@H](CC(C)C)NC(=O)[C@@H](CC(C)C)NC(=O)[C@H](CCN)NC1=O)[C@@H](C)O` (X2-[Dab]T[Dab][Dab][Dab][dL]L[Dab][Dab]T; lactam 4-C), the max response is 13.6%.
Take `CCCOc1ccc2nc(NC(=O)OC)sc2c1`: the max response was -5%.
With `CSCC[C@H](NC(=O)[C@H](Cc1ccc(OS(=O)(=O)O)cc1)NC(=O)[C@@H](N)CC(=O)O)C(=O)NCC(=O)N[C@@H](Cc1c[nH]c2ccccc12)C(=O)N[C@@H](CCSC)C(=O)N[C@@H](CC(=O)O)C(=O)N[C@@H](Cc1ccccc1)C(N)=O`, the max response is -12.2% and 15%.
On to `O=P(O)(O)C(O)(Cc1cnc2ccccn12)P(=O)(O)O`, for which the max response is -4.82%.
As to `CC1(C)C2CC[C@]3(C)[C@H](C(=O)C=C4[C@@H]5C[C@@](C)(C(=O)O)CC[C@]5(C)CC[C@]43C)[C@@]2(C)CC[C@@H]1O[C@H]1O[C@H](C(=O)O)[C@@H](O)[C@H](O)[C@H]1O[C@@H]1O[C@H](C(=O)O)[C@@H](O)[C@H](O)[C@H]1O` (some centres not stated), the max response was -0.804%.
Still for that read-out and setting: the value for `C=C1CC2C3CCC4=CC(=O)C=C[C@]4(C)[C@@]3(F)[C@@H](O)C[C@]2(C)[C@@]1(O)C(=O)COC(C)=O` (some centres not stated) was -3.67%; that for `CC(C)(C)NC(=O)[C@H]1CC[C@H]2[C@@H]3CC=C4C=C(C(=O)O)CC[C@]4(C)[C@H]3CC[C@]12C` was -20.3%.
As to `O=C1O[C@@H]2[C@@H](O)[C@H](O)O[C@@H]2[C@H]1O`, the max response was 3.86%.
With `COc1ccc(CCNCC(O)COc2cccc(C)c2)cc1OC` (configuration not stated), the max response is 11.3%.
Take `CN=C(NC)NCc1ccccc1`: the max response was 13.1%.
`CCCCC(=O)O`: the max response is -7.14% and 15.8%.
Regarding `C1CNCCN1`, the max response was -4.23%.
Consider `OCC(O)COc1ccc(Cl)cc1` (configuration not stated), for which the max response is 3.94%.

The values are drawn from PubChem BioAssay (NCATS).
